Laboratory results: the supplement of paper PMC11732987, “Enantioselective OTUD7B fragment discovery through chemoproteomics screening and high-throughput optimisation” (Communications Chemistry, 2025)

Tests used:
Assay in all cases: log2 ratio of Biotin-Ahx-Ub-VS probe labelling (fragment/DMSO); higher = less target engagement (more negative = stronger competition), active = hit call of the paper (q ≤ 0.05, log2 ratio ≤ -1)
Conditions in all cases: compound concentration: 200 uM; treatment time: 3 h
[1] = target: USP9X (UniProt Q93008)
Outline: (§1)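 HEK293T lysate (495 µg per sample, in Tris/CHAPS/IGEPAL buffer with protease inhibitors) was treated in triplicate with fragment at 200 µM or with DMSO for 3 h. It was then treated with Biotin-Ahx-Ub-VS (0.5 µM final) for 1 h. Labelled DUBs were NeutrAvidin-enriched, digested with LysC and trypsin, and run by diaPASEF LC-MS/MS. Spectronaut label-free quantities were global-median-normalised. Values are average log2 ratios fragment/DMSO by unpaired t-test, using proteins with ≥2 unique peptides.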

[2] = target: UniProt O00487
Outline: as §1

[3] = target: UniProt O00507
Outline: as §1

[4] = target: UniProt P51784
Outline: as §1

[5] = target: T1, UniProt Q5T2D3
T1 sequence (whole entry): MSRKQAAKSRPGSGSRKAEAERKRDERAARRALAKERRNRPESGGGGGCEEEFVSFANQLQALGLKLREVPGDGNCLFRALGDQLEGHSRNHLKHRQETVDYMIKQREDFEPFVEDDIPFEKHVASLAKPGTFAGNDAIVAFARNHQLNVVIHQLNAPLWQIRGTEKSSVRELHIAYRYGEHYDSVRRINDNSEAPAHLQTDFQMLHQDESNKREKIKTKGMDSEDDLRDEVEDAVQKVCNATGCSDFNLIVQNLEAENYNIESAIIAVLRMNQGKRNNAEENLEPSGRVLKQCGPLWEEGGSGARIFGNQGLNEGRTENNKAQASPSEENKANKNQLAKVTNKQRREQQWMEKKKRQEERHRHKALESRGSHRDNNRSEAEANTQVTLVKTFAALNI
Outline: as §1

[6] = target: T2, UniProt Q8TE49
T2 sequence (whole entry): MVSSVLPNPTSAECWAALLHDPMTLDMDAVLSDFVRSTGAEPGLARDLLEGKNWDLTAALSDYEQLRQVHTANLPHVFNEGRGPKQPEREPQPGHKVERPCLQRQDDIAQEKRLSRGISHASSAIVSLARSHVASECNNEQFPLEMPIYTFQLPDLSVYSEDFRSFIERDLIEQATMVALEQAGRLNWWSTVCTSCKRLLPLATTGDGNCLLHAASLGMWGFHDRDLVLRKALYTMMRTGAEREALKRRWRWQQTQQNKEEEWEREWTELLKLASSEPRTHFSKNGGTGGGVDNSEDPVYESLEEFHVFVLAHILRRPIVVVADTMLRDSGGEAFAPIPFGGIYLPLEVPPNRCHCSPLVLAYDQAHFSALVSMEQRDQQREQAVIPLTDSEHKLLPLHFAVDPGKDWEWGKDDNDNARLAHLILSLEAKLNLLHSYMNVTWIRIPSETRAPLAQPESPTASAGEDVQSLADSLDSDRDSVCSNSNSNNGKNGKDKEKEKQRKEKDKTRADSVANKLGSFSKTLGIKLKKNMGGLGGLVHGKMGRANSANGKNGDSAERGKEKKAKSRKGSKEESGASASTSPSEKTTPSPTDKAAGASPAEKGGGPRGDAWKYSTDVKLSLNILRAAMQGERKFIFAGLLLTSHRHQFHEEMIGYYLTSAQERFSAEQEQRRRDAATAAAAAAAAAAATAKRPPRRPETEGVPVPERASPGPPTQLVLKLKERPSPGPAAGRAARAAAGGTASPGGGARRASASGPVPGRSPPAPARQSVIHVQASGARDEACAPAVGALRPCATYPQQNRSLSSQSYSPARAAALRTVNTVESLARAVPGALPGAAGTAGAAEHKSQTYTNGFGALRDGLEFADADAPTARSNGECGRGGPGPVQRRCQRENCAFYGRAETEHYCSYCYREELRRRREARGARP
Outline: as §1

[7] = target: T3, UniProt Q9P2H5
T3 sequence (whole entry): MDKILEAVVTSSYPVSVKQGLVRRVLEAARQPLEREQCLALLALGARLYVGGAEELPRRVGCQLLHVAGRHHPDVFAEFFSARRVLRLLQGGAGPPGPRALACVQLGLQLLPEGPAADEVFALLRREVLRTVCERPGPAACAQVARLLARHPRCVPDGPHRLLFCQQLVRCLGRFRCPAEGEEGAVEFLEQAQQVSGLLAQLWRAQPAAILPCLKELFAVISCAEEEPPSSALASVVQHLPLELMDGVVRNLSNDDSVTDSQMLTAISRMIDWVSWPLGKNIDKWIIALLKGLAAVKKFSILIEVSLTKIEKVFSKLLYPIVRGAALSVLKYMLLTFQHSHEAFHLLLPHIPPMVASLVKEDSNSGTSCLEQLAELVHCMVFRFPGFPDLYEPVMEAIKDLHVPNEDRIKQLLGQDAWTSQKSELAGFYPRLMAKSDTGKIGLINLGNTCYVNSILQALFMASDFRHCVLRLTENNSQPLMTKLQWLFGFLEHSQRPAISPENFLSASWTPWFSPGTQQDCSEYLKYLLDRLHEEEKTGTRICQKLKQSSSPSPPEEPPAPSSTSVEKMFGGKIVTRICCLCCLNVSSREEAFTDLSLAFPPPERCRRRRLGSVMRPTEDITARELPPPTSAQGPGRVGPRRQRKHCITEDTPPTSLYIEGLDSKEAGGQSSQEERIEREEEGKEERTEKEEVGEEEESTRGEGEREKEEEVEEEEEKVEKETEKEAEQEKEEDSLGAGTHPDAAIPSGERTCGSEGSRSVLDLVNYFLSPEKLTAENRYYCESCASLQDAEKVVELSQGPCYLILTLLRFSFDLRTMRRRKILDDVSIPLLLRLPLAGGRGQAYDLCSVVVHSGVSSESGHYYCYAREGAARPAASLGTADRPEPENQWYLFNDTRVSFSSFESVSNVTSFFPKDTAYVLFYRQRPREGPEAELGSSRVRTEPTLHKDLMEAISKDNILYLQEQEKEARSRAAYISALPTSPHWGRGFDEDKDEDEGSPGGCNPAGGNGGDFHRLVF
Outline: as §1

[8] = target: T4, UniProt Q9UGI0
T4 sequence (whole entry): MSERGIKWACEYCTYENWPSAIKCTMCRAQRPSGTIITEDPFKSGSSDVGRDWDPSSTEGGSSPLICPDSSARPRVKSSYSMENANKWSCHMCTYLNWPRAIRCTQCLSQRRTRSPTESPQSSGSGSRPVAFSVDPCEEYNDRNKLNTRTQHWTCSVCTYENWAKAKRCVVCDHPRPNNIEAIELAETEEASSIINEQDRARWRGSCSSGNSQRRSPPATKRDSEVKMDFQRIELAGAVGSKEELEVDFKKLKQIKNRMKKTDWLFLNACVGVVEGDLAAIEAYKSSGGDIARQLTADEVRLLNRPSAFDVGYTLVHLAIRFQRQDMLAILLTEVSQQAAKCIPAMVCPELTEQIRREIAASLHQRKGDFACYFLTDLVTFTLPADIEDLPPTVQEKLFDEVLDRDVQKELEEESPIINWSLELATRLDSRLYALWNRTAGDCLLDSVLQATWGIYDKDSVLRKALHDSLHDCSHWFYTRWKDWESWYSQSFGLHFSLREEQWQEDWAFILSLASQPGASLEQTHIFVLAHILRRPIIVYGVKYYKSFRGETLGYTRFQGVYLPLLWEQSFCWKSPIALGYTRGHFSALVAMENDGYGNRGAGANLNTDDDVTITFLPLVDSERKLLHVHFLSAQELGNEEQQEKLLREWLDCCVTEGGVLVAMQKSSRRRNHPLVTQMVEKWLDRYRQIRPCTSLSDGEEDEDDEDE
Outline: as §1

[9] = target: T5, YOD1 (UniProt Q5VVQ6)
T5 sequence (whole entry): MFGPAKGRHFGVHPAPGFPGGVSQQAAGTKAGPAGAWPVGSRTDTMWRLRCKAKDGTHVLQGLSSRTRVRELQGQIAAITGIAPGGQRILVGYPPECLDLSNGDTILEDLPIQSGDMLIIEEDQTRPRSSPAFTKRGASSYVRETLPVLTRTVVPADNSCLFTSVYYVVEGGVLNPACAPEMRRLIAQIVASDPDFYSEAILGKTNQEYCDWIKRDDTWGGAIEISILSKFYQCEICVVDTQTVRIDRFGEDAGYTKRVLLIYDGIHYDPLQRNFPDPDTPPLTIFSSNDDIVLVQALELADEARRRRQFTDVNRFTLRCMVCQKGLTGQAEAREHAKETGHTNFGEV
Outline: as §1

Measured: log2 ratio of Biotin-Ahx-Ub-VS probe labelling

Chain of USP9X (Q93008 whole entry, the tested form may be a part): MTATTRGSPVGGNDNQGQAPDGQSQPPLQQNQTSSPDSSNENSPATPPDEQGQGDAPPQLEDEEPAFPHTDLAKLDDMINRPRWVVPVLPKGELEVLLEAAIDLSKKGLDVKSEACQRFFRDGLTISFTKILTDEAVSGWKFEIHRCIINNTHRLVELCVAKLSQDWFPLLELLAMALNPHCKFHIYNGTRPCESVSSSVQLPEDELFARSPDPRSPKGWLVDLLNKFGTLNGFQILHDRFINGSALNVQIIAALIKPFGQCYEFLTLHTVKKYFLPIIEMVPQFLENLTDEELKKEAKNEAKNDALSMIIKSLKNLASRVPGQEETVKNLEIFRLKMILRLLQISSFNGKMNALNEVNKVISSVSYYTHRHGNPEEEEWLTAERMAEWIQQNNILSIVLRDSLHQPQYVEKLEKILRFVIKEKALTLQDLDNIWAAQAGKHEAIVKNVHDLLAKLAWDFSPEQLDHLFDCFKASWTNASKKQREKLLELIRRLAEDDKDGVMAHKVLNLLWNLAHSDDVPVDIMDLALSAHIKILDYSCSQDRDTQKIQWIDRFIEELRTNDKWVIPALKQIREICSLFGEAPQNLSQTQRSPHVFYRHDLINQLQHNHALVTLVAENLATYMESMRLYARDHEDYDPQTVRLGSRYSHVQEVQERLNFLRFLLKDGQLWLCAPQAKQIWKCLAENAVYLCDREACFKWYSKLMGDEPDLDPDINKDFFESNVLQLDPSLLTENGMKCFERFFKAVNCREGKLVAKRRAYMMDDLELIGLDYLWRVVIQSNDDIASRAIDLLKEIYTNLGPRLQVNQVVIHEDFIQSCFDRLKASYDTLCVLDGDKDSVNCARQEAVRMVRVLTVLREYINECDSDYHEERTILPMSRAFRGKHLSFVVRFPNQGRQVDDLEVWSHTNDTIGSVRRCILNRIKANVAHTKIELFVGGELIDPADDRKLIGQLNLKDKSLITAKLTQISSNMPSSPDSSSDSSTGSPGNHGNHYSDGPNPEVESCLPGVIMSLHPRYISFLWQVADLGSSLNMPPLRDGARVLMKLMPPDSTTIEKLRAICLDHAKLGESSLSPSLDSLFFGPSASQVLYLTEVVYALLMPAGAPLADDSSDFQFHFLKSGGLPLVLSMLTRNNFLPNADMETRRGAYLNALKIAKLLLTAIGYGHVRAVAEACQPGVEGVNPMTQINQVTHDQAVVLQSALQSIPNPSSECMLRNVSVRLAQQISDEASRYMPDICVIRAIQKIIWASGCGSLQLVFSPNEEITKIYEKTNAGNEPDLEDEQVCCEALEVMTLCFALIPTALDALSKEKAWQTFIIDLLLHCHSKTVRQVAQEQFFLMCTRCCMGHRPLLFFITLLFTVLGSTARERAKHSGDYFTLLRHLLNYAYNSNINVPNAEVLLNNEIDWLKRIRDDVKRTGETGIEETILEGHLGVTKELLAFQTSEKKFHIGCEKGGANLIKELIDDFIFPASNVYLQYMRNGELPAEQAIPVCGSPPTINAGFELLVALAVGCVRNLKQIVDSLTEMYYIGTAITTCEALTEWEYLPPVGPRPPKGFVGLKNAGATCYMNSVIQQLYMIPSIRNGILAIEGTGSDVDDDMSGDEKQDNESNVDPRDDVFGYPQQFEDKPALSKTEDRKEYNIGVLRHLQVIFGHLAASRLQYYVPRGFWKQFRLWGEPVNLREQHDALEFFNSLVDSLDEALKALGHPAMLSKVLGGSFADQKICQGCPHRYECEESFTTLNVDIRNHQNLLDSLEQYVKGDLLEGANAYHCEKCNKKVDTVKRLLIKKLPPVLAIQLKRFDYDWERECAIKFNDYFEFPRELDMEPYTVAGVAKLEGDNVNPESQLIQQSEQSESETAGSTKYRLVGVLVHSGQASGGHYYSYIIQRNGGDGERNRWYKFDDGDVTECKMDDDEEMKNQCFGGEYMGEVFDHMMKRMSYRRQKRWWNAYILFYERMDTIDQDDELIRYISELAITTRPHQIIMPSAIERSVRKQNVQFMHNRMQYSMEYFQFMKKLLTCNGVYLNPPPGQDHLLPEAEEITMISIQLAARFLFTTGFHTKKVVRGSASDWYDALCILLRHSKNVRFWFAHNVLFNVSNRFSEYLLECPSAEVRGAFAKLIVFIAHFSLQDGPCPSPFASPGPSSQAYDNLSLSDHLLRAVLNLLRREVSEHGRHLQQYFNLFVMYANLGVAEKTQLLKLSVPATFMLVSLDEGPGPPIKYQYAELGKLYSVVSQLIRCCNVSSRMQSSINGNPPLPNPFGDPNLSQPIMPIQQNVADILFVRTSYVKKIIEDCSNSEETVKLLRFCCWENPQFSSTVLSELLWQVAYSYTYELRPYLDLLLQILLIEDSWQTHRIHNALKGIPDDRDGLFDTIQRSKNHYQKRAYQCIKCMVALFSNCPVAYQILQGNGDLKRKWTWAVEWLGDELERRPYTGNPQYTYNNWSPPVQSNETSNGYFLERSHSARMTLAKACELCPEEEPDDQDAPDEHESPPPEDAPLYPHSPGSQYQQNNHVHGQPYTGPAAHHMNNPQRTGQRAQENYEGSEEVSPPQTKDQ
Chain of UniProt O00487 (O00487 whole entry): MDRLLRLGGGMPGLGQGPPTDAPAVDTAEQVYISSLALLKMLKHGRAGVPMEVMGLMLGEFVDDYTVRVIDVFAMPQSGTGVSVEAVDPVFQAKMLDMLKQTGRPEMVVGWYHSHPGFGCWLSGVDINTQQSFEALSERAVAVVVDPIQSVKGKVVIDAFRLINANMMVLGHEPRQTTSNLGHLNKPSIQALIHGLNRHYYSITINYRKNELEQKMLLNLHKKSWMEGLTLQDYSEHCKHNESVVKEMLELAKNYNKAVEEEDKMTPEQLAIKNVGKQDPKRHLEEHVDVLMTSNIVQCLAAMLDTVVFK
Chain of UniProt P51784 (P51784 whole entry): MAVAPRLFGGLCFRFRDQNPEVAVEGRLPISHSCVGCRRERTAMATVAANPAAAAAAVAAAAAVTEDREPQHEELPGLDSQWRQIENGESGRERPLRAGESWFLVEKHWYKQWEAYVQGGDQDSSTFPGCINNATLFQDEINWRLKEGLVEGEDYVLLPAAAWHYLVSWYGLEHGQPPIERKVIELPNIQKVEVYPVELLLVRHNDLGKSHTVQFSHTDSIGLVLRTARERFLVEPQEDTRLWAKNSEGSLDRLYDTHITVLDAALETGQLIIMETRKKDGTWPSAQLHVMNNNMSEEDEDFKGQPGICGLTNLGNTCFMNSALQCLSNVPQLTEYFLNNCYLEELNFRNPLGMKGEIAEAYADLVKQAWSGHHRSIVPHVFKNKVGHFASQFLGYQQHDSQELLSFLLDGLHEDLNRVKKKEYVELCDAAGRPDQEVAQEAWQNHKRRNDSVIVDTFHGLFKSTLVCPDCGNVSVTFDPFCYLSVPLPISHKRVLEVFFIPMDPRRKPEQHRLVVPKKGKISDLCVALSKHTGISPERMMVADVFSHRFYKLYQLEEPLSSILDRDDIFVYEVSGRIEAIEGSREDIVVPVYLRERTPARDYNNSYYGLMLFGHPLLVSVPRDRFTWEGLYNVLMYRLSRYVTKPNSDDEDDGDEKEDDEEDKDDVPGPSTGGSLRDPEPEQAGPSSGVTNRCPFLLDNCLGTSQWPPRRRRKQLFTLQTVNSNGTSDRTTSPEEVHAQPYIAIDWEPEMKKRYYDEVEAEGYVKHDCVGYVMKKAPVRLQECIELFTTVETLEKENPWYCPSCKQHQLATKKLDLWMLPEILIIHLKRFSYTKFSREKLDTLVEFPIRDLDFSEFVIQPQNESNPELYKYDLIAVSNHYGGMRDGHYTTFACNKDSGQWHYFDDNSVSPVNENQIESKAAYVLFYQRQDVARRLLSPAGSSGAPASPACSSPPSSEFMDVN

O=C(CCl)Nc1cccc(NC(=O)c2ccccc2)c1
inactive: [1] 0.246 | [2] 0.00956 | [3] 0.236 | [4] 0.295 | [5] 0.263 | [6] -0.0536 | [7] -0.23 | [8] 0.0168 | [9] 0.288
